Assay results: PubChem BioAssay (NCATS)
Results filed as inconclusive are left out. Activity calls are given as the source filed them. Calls come from the whole dose curve; as a rule, active = well fitted curve in the direction sought with a large enough effect; inconclusive = small, poorly fitted or top-dose-only effect, or another doubt; inactive = no such curve, though single readings can be large; an effect the other way counts as inactive or inconclusive.

What was measured:
[1] = molecular target: Glutathione peroxidase 1 (Homo sapiens) (UniProt P07203); test: Primary qHTS Assay for Inhibitors of Recombinant Selenoprotein Glutathione Peroxidase 1 (GPX1) (AID 1845191); note: nearly all actives have a fitted effect of over 65% in size; for activity, negative = inhibition: % is set by controls: 0 for no effect and ±100 for the full control effect
How it was run: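 GR-coupled readout: NADPH consumption tracked by fluorescence, ex 340/em 450 nm, at t=0 and after 15 min at RT. Final mix 10 nM GPX1, 1 mM GSH, 0.5 mM CHP, 0.5 mM NADPH, 100 nM GR, 0.01% BSA, following 30 min enzyme–compound preincubation.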

[2] = molecular target: Phospholipid hydroperoxide glutathione peroxidase GPX4 (Homo sapiens) (UniProt P36969); test: Primary qHTS Assay for Inhibitors of Recombinant Selenoprotein Glutathione Peroxidase 4 (GPX4) (AID 1845192); note: nearly all actives have a fitted effect of over 65% in size; for activity change, negative = inhibition: series mostly up to about 50 µM; % is set by controls: 0 for no effect and ±100 for the full control effect
How it was run: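 Steps: GPX4 plus compound, 30 min RT; add GR/GSH/NADPH master mix; start with cumene hydroperoxide; read 340/450 nm fluorescence at 0 and 15 min. Finals were 200 nM GPX4, 1 mM GSH, 0.5 mM CHP, 0.5 mM NADPH, 100 nM GR.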

[3] = molecular target: Luciferin 4-monooxygenase (Photinus pyralis) (UniProt P08659); test: Primary firefly luciferase (FLuc) qHTS assay for identification of artifact compounds. (AID 1845220); note: nearly all actives have a fitted effect of over 60% in size;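 for activity change, negative = inhibition: series mostly up to about 54 µM; plate controls were DMSO vehicle for no effect and no enzyme for full effect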
How it was run: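 Titrated compounds were incubated 15 min at RT, protected from light, with luciferin and ATP at 10 uM; reaction started with 10 nM FLuc, luminescence imaged at 5 min, and concentration-response fitted by Hill equation.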

[4] = Primary fluorescence-based thiol-reactive (MSTI) qHTS assay for identification of artifact compounds. (AID 1845221);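 note: series mostly up to about 54 µM; thiol-reactive compounds lower the probe fluorescence signal; nearly all actives have a fitted effect of over 65% in size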
How it was run: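 First, 4 uM MSTI in 2% DMSO/PBS pH 7.4 was dispensed; next, compounds were added; then plates sat 1 h at room temperature without light. Finally, emission at 598 nm was recorded.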

[5] = system: Nanoluciferase (engineered Oplophorus gracilirostris luciferase); test: Primary Nanoluciferase (NLuc) qHTS assay for identification of artifact compounds. (AID 1845222);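 note: NLuc secreted into diluted conditioned medium of S16 cells; series mostly up to about 54 µM; 0% = DMSO and -100% = no enzyme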
How it was run: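 qHTS format, against NLuc in S16 cell-conditioned medium. Nano-Glo substrate 1:100 was added after 15 min at room temperature. Luminescence was taken after a further 5 min.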

Phospholipid hydroperoxide glutathione peroxidase GPX4 (Homo sapiens), sequence (P36969 whole entry, looked up): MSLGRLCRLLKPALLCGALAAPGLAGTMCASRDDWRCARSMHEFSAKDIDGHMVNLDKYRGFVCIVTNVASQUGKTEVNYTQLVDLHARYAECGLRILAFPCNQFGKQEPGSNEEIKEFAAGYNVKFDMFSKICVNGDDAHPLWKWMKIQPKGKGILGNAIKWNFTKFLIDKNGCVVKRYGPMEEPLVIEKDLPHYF
Glutathione peroxidase 1 (Homo sapiens), sequence (P07203 whole entry, looked up): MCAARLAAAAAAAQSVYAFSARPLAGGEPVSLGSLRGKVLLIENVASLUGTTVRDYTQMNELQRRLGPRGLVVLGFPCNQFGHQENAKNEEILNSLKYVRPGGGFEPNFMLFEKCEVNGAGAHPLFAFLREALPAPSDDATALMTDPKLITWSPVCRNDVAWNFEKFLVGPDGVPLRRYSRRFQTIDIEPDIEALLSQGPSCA

COc1ccc(C2OCC3C(c4cc(OC)c5c(c4)OCO5)OCC23)cc1OC (stereo not given)
inactive: Potency [1] | Potency [2] | Potency [3] | Potency [4] | Potency [5]

Nc1ccc(-n2nc(C(F)(F)F)cc2C(F)(F)F)cc1
inactive: Potency [1] | Potency [2] | Potency [3] | Potency [4] | Potency [5]

C=C[C@]1(C)C[C@@H](OC(=O)CSC2C[C@H]3CC[C@@H](C2)N3C)[C@]2(C)[C@H](C)CC[C@]3(CCC(=O)[C@H]32)[C@@H](C)[C@@H]1O (stereo not given in full)
inactive: Potency [1] | Potency [2] | Potency [3] | Potency [4] | Potency [5]

CC(CCc1ccc(O)cc1)O[C@@H]1O[C@H](CO[C@@H]2OC(CO)[C@H](O)[C@H]2O)[C@@H](O)[C@H](O)[C@H]1O (stereo not given in full)
inactive: Potency [1] | Potency [2] | Potency [3] | Potency [4] | Potency [5]

CC1=CC(=O)CC(C)(C)C1/C=C/C(C)OC1OC(COC2OCC(O)C(O)C2O)C(O)C(O)C1O (stereo not given)
inactive: Potency [1] | Potency [2] | Potency [3] | Potency [5]

Cc1cccc(-c2nn3c(c2-c2ccnc4ccc(C(N)=O)cc24)CCC3)n1
inactive: Potency [1] | Potency [2] | Potency [3] | Potency [5]

CC(=O)NC1CC(=O)C23C(=O)NC(Cc4c[nH]c5ccccc45)C2C(C)=C(C)C(O)C3/C=C/CC(C)/C=C(/C)C(O)C1O (stereo not given)
inactive: Potency [1] | Potency [2] | Potency [3] | Potency [5]

Nc1nc(COC(=O)c2ccc([N+](=O)[O-])cc2)nc(Nc2ccccc2)n1
inactive: Potency [1] | Potency [2] | Potency [3] | Potency [5]

CC1CC(=O)C2C(O)(C1)CC(O)C13OC1c1c(O)cccc1C(=O)C23O (stereo not given)
inactive: Potency [1] | Potency [2] | Potency [3] | Potency [5]

COc1cc(/C=C/C(=O)OC[C@H]2O[C@@H](OC3OC=C(C(=O)O)C4C(O)CC(C)(O)C34)[C@H](O)[C@@H](O)[C@@H]2O)cc(OC)c1O (stereo not given in full)
inactive: Potency [1] | Potency [2] | Potency [3] | Potency [5]

O=C(Nc1cc(-c2ccccc2)nn1-c1ccccc1F)c1ccc([N+](=O)[O-])cc1
inactive: Potency [1] | Potency [2] | Potency [3] | Potency [5]

C=C1CCC2C(C)(C)CC(=O)CC2(C)C1CCC(C)CCO (stereo not given)
inactive: Potency [1] | Potency [2] | Potency [3] | Potency [5]

COC(=O)[C@]1(C)CCC[C@@]2(C)C(=O)CC[C@H]3C(=O)C=C(CC[C@@H]21)C3O (stereo not given in full)
inactive: Potency [1] | Potency [2] | Potency [3] | Potency [5]

COc1cc2c(c(O)c1OC/C=C(\C)CC/C=C(/C)CCC=C(C)C)CN(C(CCC(=O)O)C(=O)O)C2=O (stereo not given)
inactive: Potency [1] | Potency [2] | Potency [3] | Potency [5]

C=C1CC2C(C)(CCC(=O)O)C(C(C)(C)O)CCC2(C)C2(C(=O)OC)C(=O)C(C)(O)C(=O)C12C (stereo not given)
inactive: Potency [1] | Potency [2] | Potency [3] | Potency [5]

Cc1c(O)cc2c(c1O)COC1(O)CCCOC21 (stereo not given)
inactive: Potency [1] | Potency [2] | Potency [3] | Potency [5]

CC(C)=CCC/C(C)=C/CO[C@@H]1O[C@H](CO[C@@H]2OC[C@](O)(CO)[C@H]2O)[C@@H](O)[C@H](O)[C@H]1O
inactive: Potency [1] | Potency [2] | Potency [3] | Potency [5]

C=C1CCC2(OC1)OC1CC3C4CC=C5CC(O)CC(O[C@@H]6OC[C@H](OC(=O)C(O)C(C)CC)[C@H](O)[C@H]6O[C@@H]6O[C@@H](C)[C@H](O)[C@@H](O)[C@H]6O)C5(C)C4CCC3(C)C1C2C (stereo not given in full)
inactive: Potency [1] | Potency [2] | activity change, negative = inhibition [3] 0.354% [at 11.6 µM] | activity, negative = inhibition [5] 4.49% [at 11.6 µM]

C=C[C@@](C)(CCC=C(C)C)O[C@@H]1O[C@H](CO[C@@H]2OC[C@H](O)[C@H](O)[C@H]2O)[C@@H](O)[C@H](O)[C@H]1O
inactive: Potency [1] | Potency [2] | Potency [3] | Potency [5]

COC(=O)C1=CO[C@@H](O[C@@H]2O[C@H](CO)[C@@H](O)[C@H](O)[C@H]2O)[C@@H]2[C@@H](C)[C@@H](OC(=O)/C=C/c3ccccc3)[C@@H](O)[C@H]12
inactive: Potency [1] | Potency [2] | Potency [3] | Potency [5]

CC1(C)CCC2(C(=O)O)CCC3(C)C(=CCC4C5(C)CCC(O)C(C)(CO)C5C(O)CC43C)C2C1 (stereo not given)
inactive: Potency [1] | Potency [2] | Potency [3] | Potency [5]

C/C(=C\CCC(C)(C)O)CCO[C@@H]1O[C@H](CO[C@@H]2O[C@@H](C)[C@H](O)[C@@H](O)[C@H]2O)[C@@H](O)[C@H](O)[C@H]1O
inactive: Potency [1] | Potency [2] | Potency [3] | Potency [5]

COc1cc(CC2COC(c3ccc(OC4OC(CO)C(O)C(O)C4O)c(OC)c3)C2CO)ccc1O (stereo not given)
inactive: Potency [1] | Potency [2] | Potency [3] | Potency [5]

CC1=CC23[C@H](C=C(C(=O)O)[C@@H]2COC(=O)[C@]3(O)CO)[C@@H]1C (stereo not given in full)
inactive: Potency [1] | Potency [2] | Potency [3] | Potency [5]
